Inconclusive results are not listed. A call without a number means that no potency is given here. Activity calls are given as the source filed them. Calls come from the whole dose curve; as a rule, active = well fitted cell-killing curve with a large enough effect in the repeat runs; inconclusive = weak or mixed curves, or effect the other way; inactive = flat fitted curve, though single readings scatter.
Test: qHTS assay to identify small molecule agonists of the androgen receptor (AR) signaling pathway in the presence of an antagonist - cell viability counter screen (AID 1259379); note: nearly all actives have a fitted effect of over 25% in size
Details: MDA-kb2 viability, CellTiter-Fluor, 16 h; series mostly up to 92.4 µM
Description: National Center for Advancing Translational Sciences [NCATS]
NIH Chemical Genomics Center [NCGC]
U.S. Environmental Protection Agency [EPA]
National Institutes of Environmental Health Sciences [NIEHS]
National Toxicology Program [NTP]
U.S. Food and Drug Administration [FDA]
Androgen receptor (AR) is an important member of nuclear receptor family. Its signaling plays a critical role in AR-dependent prostate cancer and other androgen related diseases. Considerable attention has been given in the past decades to develop methods to study and screen for the environmental chemicals that have the potential to interfere with metabolic homeostasis, reproduction, developmental and behavioral functions. Therefore AR binding assay for screening against androgen agonists and antagonists can be used to identify potential endocrine disruptors.
MDA-kb2 cells (from ATCC, deposited by Wilson et al.) are human breast carcinoma cells that were stably transfected with a luciferase reporter gene under control of the MMTV promoter that contains response elements for both androgen receptor (AR) and glucocorticoid receptor (GR). This particular screening for measuring luciferase reporter gene activity using MDA-kb2 cells against Tox21 10K library compounds is a confirmation study on agonist mode screening in the presence of AR-antagonist compound (Nilutamide) at 3.0uM final concentration. The cytotoxicity of the compounds was tested in parallel by measuring the cell viability using CellTiter-Fluor assay system (Promega, Madison, WI) in the same wells.
Tox21 Assay Protocol Summary:
MDA-kb2 cells (cells cultured without CO2) were dispensed at 3,000 cells/well in 4uL of culture medium into white wall/solid-bottom 1536-well plates (Corning Life Sciences, Corning, NY) using a Multidrop Combi (Thermo Fisher Scientific Inc., Waltham, MA) dispenser. The assay plates were incubated at 37C and 0% CO2 for 5hr. One uL of 3.0uM (final concentration) Nilutamide or assay buffer was added using two separate tips of Flying Reagent Dispenser (FRD, Aurora Discovery, San Diego, CA). Then 23nL of compounds dissolved in DMSO at 15 concentrations and positive controls were transferred to the assay plates using a Pintool station (Wako, San Diego, CA). The assay plates were incubated at 37C and 0% CO2 for 16 hr. After 15hr incubation at 37C, 1uL/well CellTiter-Fluor reagent (Promega Corporation) was added to each well of the assay plates using FRD. After 1hr incubation at 37C and 0% CO2, the fluorescence signal was measured using a ViewLux plate reader (PerkinElmer, Shelton, CT).

| SMILES | Potency |
| --- | --- |
| CN(C)C(=O)Cl | inactive |
| COc1nc(NC(C)C)nc(NC(C)C)n1 | inactive |
| c1ccc2c(c1)CCCC2 | inactive |
| Cc1cccc(C)c1N | inactive |
| CNC(=O)O/N=C/C(C)(C)SC | inactive |
| O=C(O)Cc1ccccc1 | inactive |
| COP(=S)(OC)Oc1ccc(SC)c(C)c1 | inactive |
| O=C(O)c1cc(Oc2ccc(C(F)(F)F)cc2Cl)ccc1[N+](=O)[O-] | inactive |
| CN(C)C(=O)C(c1ccccc1)c1ccccc1 | inactive |
| Cc1cc(Cl)ccc1OC(C)C(=O)O (stereo not given) | inactive |
| ClCCOCCCl | inactive |
| Cc1ccc(N)cc1 | inactive |
| C=CC(=O)OCC(CC)CCCC (stereo not given) | inactive |
| N#Cc1cccc(C#N)c1 | inactive |
| Cc1cccc(N)c1 | inactive |
| O=C(O)CCCc1ccc(N(CCCl)CCCl)cc1 | inactive |
| Clc1cnc(Oc2ccc(Oc3ncc(Cl)cc3Cl)cc2)c(Cl)c1 | inactive |
| CC(=O)/C=C/c1ccccc1 | inactive |
| CCCCCCCCCCCCCCCCCC(=O)O | inactive |
| FC(F)(F)c1ccc(Cl)cc1 | inactive |

| SMILES | Potency |
| --- | --- |
| CC(C)(C)C(=O)CCl | inactive |
| Cl[C@H]1OCCO[C@@H]1Cl | inactive |
| CN(C)C(=O)Nc1cccc(C(F)(F)F)c1 | inactive |
| CC[N+](=O)[O-] | inactive |
| CCOc1ccc(N)cc1 | inactive |
| ClC(Cl)c1ccccc1 | inactive |
| CCSC(=O)N1CCCCCC1 | inactive |
| CNc1cnn(-c2cccc(C(F)(F)F)c2)c(=O)c1Cl | inactive |
| Cc1ccccc1N | inactive |
| CN(C)CCC#N | inactive |
| N#CN=C(N)N | inactive |
| C/C=C/c1ccc2c(c1)OCO2 | inactive |
| O=[N+]([O-])c1ccc(Cl)c(Cl)c1 | inactive |
| C[C@]12CC[C@H](O)CC1=CC[C@@H]1[C@@H]2CC[C@]2(C)C(=O)CC[C@@H]12 | inactive |
| O=P1(NCCCl)OCCCN1CCCl (stereo not given) | inactive |
| Sc1ccccc1 | inactive |
| Nc1nc(N)nc(NC2CC2)n1 | inactive |
| C=CC#N | inactive |
| O=C(O)C(Br)Br | inactive |
| Cc1cc(O)ccc1Cl | inactive |

Source: PubChem BioAssay (Tox21)
